Test results from PubChem BioAssay AID1159580 (chemical genetic matrix, 2015).
Several values for one entry are separate records, joined by “and”; a condition that tells them apart may be missing. Equal entries are not always repeated. Among all 5,500 compounds or so, about 2,000 (36%) were called active. Not shown: some 18% with an inconclusive outcome. No stated cut-off is given here; in the data, active means normalized growth mostly below about 0.91 (no sharp cut-off); inconclusive means no clear call, values can overlap the other calls; inactive means mostly above about 0.92. The list shows a part of the results.

Assay: chemical genetic growth profiling, strain panel (AID 1159580);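 further: tested at 20 µM; growth read once vehicle control cultures reached saturation at 30 °C; 1 = growth at the plate median or of vehicle wells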
Details: S. cerevisiae deletion strains, growth OD

Measured: normalized growth

Oc1ccc2c3c1OC1[C@@H](O)CC[C@@]4(O)[C@@H](C2)N(CC2CCC2)CC[C@]314 (stereo partly specified)
inactive: locus YAL013W, strain DEP1, stronger effect = lower value 1.01 | locus YAL021C, strain ccr4, stronger effect = lower value 0.987 | locus YAL026C, strain drs2, stronger effect = lower value 1.02 | locus YAL030W, strain snc1, stronger effect = lower value 0.981 | locus YBL061C, strain skt5, stronger effect = lower value 0.997 | locus YBR009C, strain hhf1, stronger effect = lower value 1.01 | locus YBR021W, strain FUR4, stronger effect = lower value 1.02 | locus YBR023C, strain chs3, stronger effect = lower value 0.993 | locus YBR171W, strain sec66, stronger effect = lower value 0.974 | locus YBR229C, strain ROT2, stronger effect = lower value 1.02 | locus YBR231C, strain swc5, stronger effect = lower value 0.997 | locus YBR279W, strain paf1, stronger effect = lower value 0.999 | locus YCL011C, strain gbp2, stronger effect = lower value 1.01 | locus YCL016C, strain dcc1, stronger effect = lower value 1.02 | locus YCL029C, strain bik1, stronger effect = lower value 1.03 | locus YCL061C, strain MRC1, stronger effect = lower value 1 | locus YCL069W, strain vba3, stronger effect = lower value 0.993 | locus YCR088W, strain abp1, stronger effect = lower value 1.01 | locus YDL005C, strain med2, stronger effect = lower value 0.989 | locus YDL035C, strain GPR1, stronger effect = lower value 1.02 | locus YDL040C, strain nat1, stronger effect = lower value 1 | locus YDL074C, strain BRE1, stronger effect = lower value 1.04 | locus YDL101C, strain DUN1, stronger effect = lower value 1.02 | locus YDL134C, strain PPH21, stronger effect = lower value 1.02 | locus YDL185W, strain tfp1, stronger effect = lower value 1.02 | locus YDL192W, strain arf1, stronger effect = lower value 1.02 | locus YDR001C, strain nth1, stronger effect = lower value 1.02 | locus YDR069C, strain doa4, stronger effect = lower value 1 | locus YDR101C, strain arx1, stronger effect = lower value 1.01 | locus YDR137W, strain rgp1, stronger effect = lower value 1.01 | locus YDR150W, strain NUM1, stronger effect = lower value 1.02 | locus YDR159W, strain sac3, stronger effect = lower value 0.987 | locus YDR162C, strain NBP2, stronger effect = lower value 1.02 | locus YDR195W, strain ref2 0.974 | locus YDR297W, strain sur2, stronger effect = lower value 1.01 | locus YDR318W, strain mcm21, stronger effect = lower value 1.02 | locus YDR334W, strain swr1, stronger effect = lower value 0.994 | locus YDR335W, strain msn5, stronger effect = lower value 1 | locus YDR388W, stronger effect = lower value 1.01 | locus YDR392W, strain spt3, stronger effect = lower value 1.01 | locus YDR502C, strain sam2, stronger effect = lower value 1.02 | locus YEL003W, strain gim4, stronger effect = lower value 1 | locus YEL037C, strain rad23, stronger effect = lower value 0.988 | locus YEL061C, strain CIN8 (second series), stronger effect = lower value 0.99 | locus YEL061C, strain CIN8, stronger effect = lower value 1.01 | locus YER015W, strain faa2, stronger effect = lower value 0.996 | locus YER016W, strain bim1, stronger effect = lower value 1.01 | locus YER110C, stronger effect = lower value 1.02 | locus YER111C, strain swi4, stronger effect = lower value 0.997 | locus YER155C, strain BEM2 (second series), stronger effect = lower value 0.963 | locus YER155C, strain BEM2, stronger effect = lower value 1.01 | locus YER167W, strain BCK2, stronger effect = lower value 1.02 | locus YFR010W, strain ubp6, stronger effect = lower value 0.978 | locus YGL078C, strain dbp3, stronger effect = lower value 1.01 | locus YGL086W, strain mad1, stronger effect = lower value 1.01 | locus YGL167C, strain pmr1, stronger effect = lower value 0.99 | locus YGL173C, strain kem1, stronger effect = lower value 0.98 | locus YGL227W, strain vid30, stronger effect = lower value 0.986 | locus YGL240W, strain doc1, stronger effect = lower value 1.01 | locus YGL248W, strain PDE1, stronger effect = lower value 1.02 | locus YGL253W, strain hxk2, stronger effect = lower value 1.01 | locus YGR078C, strain PAC10, stronger effect = lower value 1.03 | locus YGR135W, strain pre9, stronger effect = lower value 1.01 | locus YGR229C, strain SMI1, stronger effect = lower value 1.03 | locus YGR252W, strain gcn5, stronger effect = lower value 0.984 | locus YHR013C, strain ard1, stronger effect = lower value 0.973 | locus YHR027C, strain rpn1, stronger effect = lower value 0.996 | locus YHR030C, strain SLT2, stronger effect = lower value 1.02 and 0.983 | locus YHR079C, strain IRE1 (second series), stronger effect = lower value 1.02 | locus YHR079C, strain IRE1, stronger effect = lower value 0.966 | locus YHR094C, strain hxt1, stronger effect = lower value 1.01 | locus YHR129C, strain ARP1, stronger effect = lower value 1 | locus YHR142W, strain chs7, stronger effect = lower value 1.01 | locus YHR200W, strain rpn10, stronger effect = lower value 1.01 | locus YIL066C, strain RNR3, stronger effect = lower value 1.02 | locus YIL073C, strain SPO22, stronger effect = lower value 1.07 | locus YIL125W, strain kgd1, stronger effect = lower value 1.01 | locus YIR030C, strain dcg1, stronger effect = lower value 1.01 | locus YJL092W, strain hpr5, stronger effect = lower value 0.99 | locus YJL095W, strain BCK1 (second series), stronger effect = lower value 0.985 | locus YJL095W, strain BCK1, stronger effect = lower value 1.03 and 0.981 | locus YJL115W, strain asf1, stronger effect = lower value 0.974 | locus YJL129C, strain trk1, stronger effect = lower value 0.974 | locus YJL134W, strain LCB3, stronger effect = lower value 1.01 | locus YJL154C, strain vps35, stronger effect = lower value 0.999 | locus YJL164C, strain tpk1, stronger effect = lower value 1.01 | locus YJL166W, strain qcr8, stronger effect = lower value 0.986 | locus YJL168C, strain set2, stronger effect = lower value 1.01 | locus YJL187C, strain SWE1 (second series), stronger effect = lower value 1.03 | locus YJR043C, strain POL32, stronger effect = lower value 1.04 | locus YJR066W, strain TOR1, stronger effect = lower value 0.905
